In article doi:10.1101/2024.03.05.583629:

molecular target: pT7_6His-AlfaTag-HOXD13 (human, UniProt P35453 263-343); assay: PADIT-seq; conditions: dsDNA, one strand shown
Sequence (P35453 263-343): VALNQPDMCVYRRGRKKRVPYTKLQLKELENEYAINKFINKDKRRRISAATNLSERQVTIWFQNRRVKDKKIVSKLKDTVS

First: CTCGAGGATATCAAGATCTGGCCTCGGCATTTTAAGCGGAACCTCTAGCTAGCCGACTCACTATAGGGATAATCGCCCTGAGCAAAGACC
Second: CTCGAGGATATCAAGATCTGGCCTCGGCATTTTAAAGGGAACCTCTAGCTAGCCGACTCACTATAGGGATAATCGCCCTGAGCAAAGACC
The binding signal of the first is lower: 0.548 ± 0.1 log2FC for the first, 2.62 ± 0.0783 log2FC for the second.

Going from “CTCGAGGATATCAAGATCTGGCCTCGGCGCGCATGCGGGAACCTCTAGCTAGCCGACTCACTATAGGGATAATCGCCCTGAGCAAAGACC” to “CTCGAGGATATCAAGATCTGGCCTCGGCGTTTTATGAGGAACCTCTAGCTAGCCGACTCACTATAGGGATAATCGCCCTGAGCAAAGACC”, the binding signal rises from -0.957 ± 0.123 log2FC to 3.28 ± 0.127 log2FC.

Compared with “CTCGAGGATATCAAGATCTGGCCTCGGCCGCCCAGTCGGAACCTCTAGCTAGCCGACTCACTATAGGGATAATCGCCCTGAGCAAAGACC”, “CTCGAGGATATCAAGATCTGGCCTCGGCATTTTATTTGGAACCTCTAGCTAGCCGACTCACTATAGGGATAATCGCCCTGAGCAAAGACC” is higher in binding signal: -0.955 ± 0.134 log2FC for the first, 2.85 ± 0.07 log2FC for the second.

First: CTCGAGGATATCAAGATCTGGCCTCGGCTTTTTATCAGGAACCTCTAGCTAGCCGACTCACTATAGGGATAATCGCCCTGAGCAAAGACC
Second: CTCGAGGATATCAAGATCTGGCCTCGGCGTTTTATGTGGAACCTCTAGCTAGCCGACTCACTATAGGGATAATCGCCCTGAGCAAAGACC
The binding signal of the first is lower: 2.36 ± 0.0842 log2FC for the first, 2.96 ± 0.0773 log2FC for the second.

Compared with “CTCGAGGATATCAAGATCTGGCCTCGGCGTTTTAAATGGAACCTCTAGCTAGCCGACTCACTATAGGGATAATCGCCCTGAGCAAAGACC”, “CTCGAGGATATCAAGATCTGGCCTCGGCGAAGTAAAAGGAACCTCTAGCTAGCCGACTCACTATAGGGATAATCGCCCTGAGCAAAGACC” is lower in binding signal: 1.63 ± 0.0846 log2FC for the first, 0.136 ± 0.0787 log2FC for the second.
